Source: the supplement of paper PMC5499739
The full ranking holds about 16,000 sequences; the median of “Z-score” is about -0.37, and the highest 2% start at about 3.1. The sample as a whole holds a higher share of the highest values than the screen did.

The sequences below were run on RBM10 RRM1-ZnF-RRM2 (GST-tagged construct) (assay: RNAcompete 7-mer binding Z-score; higher = stronger binding preference).
Summary of the method: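 A designed pool of 241 399 RNAs, each up to 41 nt and transcribed from microarray-derived DNA templates, was used at 1.5 nmol with 20 pmol of GST-tagged RBM10 constructs. The mixture, in 1 ml Hepes pH 7.8 buffer with KCl, NaCl, glycerol, DTT, BSA and glutathione Sepharose beads, was held 30 min at 4°C and then washed four times for 2 min at 4°C. Bound RNA was read out by microarray hybridisation, and enrichment of each heptamer motif was scored as a one-sided Z-score over the probes carrying it.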

Sequence	RNAcompete 7-mer binding Z-score
AGCUCAG	-0.486
GGAUGGC	2.46
CUGACGG	0.243
GAGACCG	-0.0452
UCCCCCU	-0.566
GGUGCGA	1.58
ACGCUUU	-0.865
CUUCUCA	-0.981
GUAGGAG	3.78
CUCGUUC	-0.61
UUAGGGG	2.07
ACAAUCU	-0.795
CGGUGAA	0.723
UCGGGAG	1.18
UCAGCGU	-0.26
CAGGGGG	2.58
GUGGGAG	3.99
AAUGGGC	2.92
CUCCUAU	-0.956
GGGGAAA	3.02
UGGGACG	2.27
AUGGGUA	3.71
UACCCCU	-0.65
GCUGGGU	1.78

Sequence	RNAcompete 7-mer binding Z-score
GUGGGGC	3.47
UGGUAGC	1.01
GGGUAGU	3.17
AGAAGGA	4.29
UCAGUCA	-0.493
AUUGGGA	2.99
UGUAGGG	3.34
UAAGGGA	3.09
UUGACGG	0.399
GGAGUGA	2.63
GCCAUCG	-0.646
GUAGAGG	4.02
AGGGGCA	2.36
GAAGGAA	4.54
UAGGGUU	3.14
UCGGAGU	0.257
AAGGGAU	3.44
ACUUGGU	-0.267
CAAGUGA	0.228
UAUGGAA	1.22
GGAUAGA	2.48
GGGAAUG	3.43
CUGGGAA	1.36
GCGGGUU	2.54

Sequence	RNAcompete 7-mer binding Z-score
CGCCGAA	-0.646
AAUGGAG	3.01
GGAGGAG	2.84
CUGCUCU	-0.923
CCGAUCU	-0.938
CCAUUGG	-0.53
UAUUGCG	-0.278
AGUAUUG	0.024
ACGGUAC	0.472
GUUAGGG	3.65
AAAGGGC	2.89
CUAAUGC	-0.795
UUCUUAU	-0.744
GUAGGGU	4.48
GGAACGG	4.03
GGGGUGA	3.52
GAACGGU	1.56
GAUAUAG	0.734
CUAGGGU	2
GGCGGGG	3.64
AGGGCUA	1.17
GGGUUAG	4.04
GAUGGGU	3.01
CCCAGCU	-0.657

Sequence	RNAcompete 7-mer binding Z-score
UCCUGAC	-0.788
GAUACUG	-0.118
AGUAAGA	0.541
AGGGGGG	2.05
GCCUACC	-0.726
GAUAUGC	-0.078
UUCCAGC	-0.715
GUGGGCG	3.37
GAGGGAC	2.02
UGGUAGA	1.89
AGGGGUA	3.66
CGGGUAG	2.23
GGGGGGG	2.58
CGCCUGG	-0.482
GAAGGCU	0.581
CCGGGUA	0.814
CGCGGGG	2.32
AGGGGCG	2.07
CCGGUGC	-0.136
AUCGAGA	0.352
AAAGGGU	4.71
